Screening results as filed in PubChem BioAssay.
HIF-2a block = HIF-2a inhibition; 786-0 RCC cells HIF-2a reporter, luciferase luminescence, overnight; inhibition, % at 18.8 µM; 360,000 compounds, 0.72% hits;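 active = inhibition of the luminescence signal of 40% or more relative to plate controls, in a single-dose primary screen at 18.75 µM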
Peg3 promoter = Peg3 promoter activity inhibition | 360,000 compounds, 1.7% hits | HeLa PEG-Prom luciferase reporter, luminescence, overnight | inhibition, % at 20 µM;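 active = inhibition of at least 50% at 20 µM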
KKLEB cytotox = CF airway cell cytotoxicity counter-screen. KKLEB CF airway cells viability, ATPlite luminescence, overnight; hits give low values; cells stimulated with P. aeruginosa culture filtrate. activity change (cytotoxicity), % at 5 µM. 360,000 compounds, 0.36% hits;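 active = corrected activity change at or below -50% at 5 µM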
CF NFkB block = cystic fibrosis NF-kB activation inhibition; KKLEB NF-kB-GFP reporter, PAF-induced, GFP fluorescence overnight; inhibition, % at 5 µM; AID 588850; 360,000 compounds, 0.86% hits;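 active = at least 50% inhibition at 5 µM, scaled per plate between neutral and stimulator controls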;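 note: PAF is a Pseudomonas aeruginosa culture filtrate used as stimulus; plate controls were PAF-stimulated DMSO wells for no effect and unstimulated DMSO wells for full effect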
Shn3 inh set2 = Schnurri-3 reporter inhibition in Clone20 osteoblasts; Clone20 osteoblast Shn3 3'UTR firefly luciferase, 24 h; inhibition, % at 12.5 µM; 360,000 compounds, 0.52% hits;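 active = mean inhibition of at least 75% with every replicate also reaching 75%; inconclusive = mean inhibition at least 75% but some replicate below; inactive = mean inhibition below 75%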;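 note: 0% = median of neutral control wells and 100% = pilot-screen positive control compound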
TRPM1 prom inh = MITF TRPM1 promoter inhibition in SK-MEL-5 cells; SK-MEL-5 TRPM1 promoter luciferase, 24 h; inhibition, % at 12.5 µM; 330,000 compounds, 0.83% hits; AID 488899;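 active = mean inhibition across replicates of 60% or more, whatever share of single replicates reaches that level; inconclusive = some that reach 60%, reason not given; inactive = mean inhibition across replicates below 60%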
Numbers without * were called inactive; ? = inconclusive; · = no result shown. Hits are enriched below; roughly 2.7% of the tested compounds scored in any of these assays.

SMILES	HIF-2a block	Peg3 promoter	KKLEB cytotox	CF NFkB block	Shn3 inh set2	TRPM1 prom inh
O=C(c1ccc(S(=O)(=O)N2CCCCC2)cc1)N1CCN(CCN2C(=O)c3cccc4cccc(c34)C2=O)CC1	-13.8	68.0*	-10.5	-26.7	38.9	52.1
O=C(Nc1ccc(Cl)c(Cl)c1)Nc1ccc(Br)cc1F	-195.4	-24.3	-63.8*	71.2*	17.7	-4.8
Fc1ccccc1-c1ccc(/C=N/Nc2nc3ccccc3[nH]2)o1	-184.0	-226.3	-55.2*	-7.8	-60.4	-3.8
S=C(Nc1ccc(N2CCOCC2)cc1)Nc1ccc2snnc2c1	-18.8	-11.3	6.1	-4.6	-3.1	1.0
COc1ccc(N2CCN(CC(=O)Nc3c(C)cccc3C)CC2)cc1	5.0	-0.1	1.8	-11.1	-17.5	·
CC(CN1CCOCC1)OC(=O)c1ccc(Br)cc1 (configuration not stated)	14.4	1.0	0.9	-9.5	8.4	11.7
COCO/C=C(\NC(C)=O)c1ccccc1	-34.1	-32.2	-0.1	4.3	-20.2	-13.4
COc1cc2c(cc1OC)CN(C(=O)c1cc(C3CC3)nn1-c1ccccc1)CC2	24.6	13.2	-2.6	25.5	8.2	1.7
CCCCCC(=O)Nc1ccc(C(=O)CN2C(=O)NC3(CCCCCC3)C2=O)cc1	-1.9	-9.1	9.0	6.9	2.6	-9.2
C=CCN=C1NN=C(c2cc(C)n(CCOC)c2C)CS1	46.7*	-15.5	7.5	8.6	4.4	24.3
O=C(CNS(=O)(=O)c1c(F)cc(F)cc1Br)OCC(=O)N1CCCC1=O	9.0	-1.8	10.6	-23.5	5.1	5.9
CSc1ccc(C2NN=C(c3ccccc3)S2)cc1 (configuration not stated)	-85.2	-87.5	-61.0*	-10.8	36.9	29.2
COc1cc(/C=N/NS(=O)(=O)c2ccc3ccccc3c2)ccc1OCc1ccc(C(=O)O)cc1	17.9	-4.8	-6.3	1.8	32.1	64.3*
COc1ccc2[nH]cc(C(=O)CN3CC(C)CC(C)C3)c2c1 (configuration not stated)	5.3	-9.9	-2.6	4.3	-12.6	5.3
O=C(C[C@@H]1C/C=C/CC[C@@H](Cc2ccc(F)cc2)C(=O)OC[C@H](Cc2ccccc2)NC1=O)N[C@H](CO)Cc1ccccc1	3.1	55.0*	-16.6	12.5	37.5	1.6
CCCOc1ccccc1N/C(=N/c1nc(C)cc(C)n1)NC(=O)COc1ccc(OC)cc1	10.2	29.6	-20.6	13.1	91.3*	0.6
COc1cccc(-n2c(SCC(=O)N3CCOCC3)nc3c([nH]c4ccccc43)c2=O)c1	-10.2	18.5	-55.3*	33.5	46.9	0.9
CC1(C(=O)Nc2cccc(Oc3ccccc3)c2)CCN1Cc1cc2ccccc2o1 (configuration not stated)	6.4	17.2	-0.6	-4.9	8.2	·
Cc1ccc(NC(=O)C2CCN(S(=O)(=O)c3ccc4c(c3)NC(=O)C(C)S4)CC2)cc1C (configuration not stated)	-13.6	-19.0	15.1	-3.5	87.9*	10.4
CC(C)NC1CCC(Nc2ccnc3cc(Cl)ccc23)CC1 (configuration not stated)	-30.2	11.7	2.1	-9.3	75.0	25.3
O=C(COC(=O)/C=C/c1ccc(Cl)cc1Cl)NCc1ccco1	10.9	1.1	-12.8	2.5	-8.7	1.3
COc1cc2c(NCCCCCO)ncnc2c(OC)c1OC	18.0	2.1	9.7	-41.4	25.0	·
Cc1ccc(C(=O)N2C(=S)C(c3ccc(F)cc3)=NC23CCN(C)CC3)cc1	14.4	90.0*	-1.5	-0.8	75.1	51.1
O=C(Nc1ccc(-c2nc3cc(NC(=O)c4cccs4)ccc3o2)cc1)c1cccs1	9.1	49.8	6.9	8.2	30.6	73.4*
Brc1ccc(Br)c2cnccc12	3.9	6.7	7.6	25.7	-8.4	-21.5
SMILES	HIF-2a block	Peg3 promoter	KKLEB cytotox	CF NFkB block	Shn3 inh set2	TRPM1 prom inh
Cc1ccccc1NC(=O)c1cn(-c2ccccc2)nc1-c1ccccc1	-38.5	7.7	-4.1	0.2	19.8	8.5
COC1=C(OC)C(=O)C(Sc2ccc3ccccc3c2)=CC1=O	49.3*	64.2*	3.5	-13.0	86.8*	32.7
Cc1nn(C)c2c1NC(=O)CS2	2.9	-4.6	10.5	-27.7	-5.3	·
CCCCCCN1C[C@@H](n2cc(COC(=O)c3ccccc3)nn2)[C@H](O)C[C@@H]1c1ccccc1	-4.1	65.0*	3.3	19.9	-4.1	·
CSCCC(NC(=O)c1ccccc1Br)C(=O)N1CCN(C/C=C/c2ccccc2)CC1 (configuration not stated)	16.6	9.6	11.7	-11.6	76.6	·
CCCCCCCCOC(=O)c1c(CSC(=N)N)n(C)c2cc(Br)c(OC(C)=O)cc12	-0.2	97.6*	22.3	16.1	-13.0	·
O=C(N/N=C\c1c(O)ccc2ccccc12)c1ccc(O)cc1	-61.6	39.0	-11.9	9.0	91.0*	36.0
CCN(CC)C(=O)c1[nH]cnc1C(=O)Nc1cccc(Cl)c1	4.9	-5.3	5.3	-8.6	-11.9	0.5
CCCC(=Nc1ccccc1OC)C1=C(O)CC(c2ccccc2)CC1=O (configuration not stated)	31.6	2.3	1.2	8.0	16.6	-1.6
COc1ccccc1NC(=O)c1cc(C(=O)Nc2ccccc2OC)n(C)n1	-29.0	10.3	-7.5	3.1	-43.3	0.4
CCCCCc1cc(=O)oc2c(C(CCN3CCCC(C)C3)c3ccc(OC)cc3)c(OC)cc(OC)c12 (configuration not stated)	7.3	96.2*	-22.2	13.6	28.2	47.1
CCOC(=O)c1ccc(NC(=O)c2ccc(C)c(S(=O)(=O)N3CCOCC3)c2)cc1	13.8	92.8*	13.8	-11.4	42.2	68.8*
CN(C)C(=O)N1CCC(C(=O)N2CCCC(C(=O)c3cccc4ccccc34)C2)CC1 (configuration not stated)	-15.4	-6.8	7.3	9.2	4.1	10.0
COc1ccc(Cl)cc1C(=O)NNC(=O)COC(=O)CC(NC(C)=O)c1ccccc1 (configuration not stated)	14.2	14.0	11.2	-8.8	-3.1	9.2
Cc1ccc(S(=O)(=O)/N=C2\C=C(Nc3cccc(C(=O)O)c3)C(=O)c3ccccc32)c(C)c1	-89.2	-53.0	-38.1	92.5*	5.1	16.7
Fc1cccc(/C=N/Nc2nncc3ccccc23)c1	-93.9	-104.5	-39.5	-16.3	3.5	-14.7
COc1ccc(-c2c[n+]3c4n2CCCCC4=C(c2ccc(Br)cc2)C3)cc1	-14.5	45.7	-4.5	6.7	23.8	76.1*
Cc1occc1C(=O)N/N=C/c1c(O)ccc2ccccc12	-150.3	-34.4	-4.2	18.6	65.0	38.9
Cc1nnn(-c2nonc2N)c1C(=O)N/N=C/c1cccc2ccccc12	4.2	52.2*	-4.9	4.2	9.3	-2.1
CCOC(=O)c1ccc(NC(=O)c2nc(S(=O)(=O)Cc3ccccc3)ncc2Cl)cc1	88.5*	109.6*	-65.8*	95.1*	96.1*	77.8*
CC(C)C[C@H](NC(=O)c1[nH]cnc1C(=O)Nc1ccc(CNC(=O)OC(C)(C)C)cc1)C(=O)OCc1ccccc1	6.2	38.7	13.7	-39.0	-1.9	1.9
CCCCCn1nc(C(=O)N(CC(C)C)c2c(N)n(CCCC)c(=O)[nH]c2=O)c2ccccc2c1=O	-5.5	9.4	-5.3	7.1	4.5	-0.9
